# Compound activity from PubChem.
# Rows were chosen to be rich in hits. Some 5.9% of all compounds tested hit in one or more screens of this group.
# VP16 counter: Gal4-VP16 reporter inhibition counter-screen | Drosophila S2 Gal4-VP16 UAS-luciferase, luminescence, 20 h | 310,000 compounds, 3.5% hits | Potency, µM (top dose mostly 53.6 µM), inactives show top-dose activity, negative = inhibition, most hits filed as inhibitors;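 further: Gal4-VP16 expression switched on by copper sulfate through the metallothionein promoter; on the % scale 0 is the no-effect control and ±100 the full control effect; nearly all actives have a fitted effect of over 50% in size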
# GLP-1R inv ag: inverse agonists of human GLP-1 receptor; P43220; HEK293 GLP-1R CRE-luciferase, luminescence, 24 h; GLP-1R form is constitutively active; Potency, µM (top dose mostly 38.3 µM), inactives show at the highest dose activity change, negative = inhibition, most hits filed as inhibitors; 410,000 compounds, 1.6% hits; AID 624417; further: on the % scale 0 is the no-effect control and ±100 the full control effect; nearly all actives have a fitted effect of over 55% in size
# Target sequence (P43220 whole entry, looked up): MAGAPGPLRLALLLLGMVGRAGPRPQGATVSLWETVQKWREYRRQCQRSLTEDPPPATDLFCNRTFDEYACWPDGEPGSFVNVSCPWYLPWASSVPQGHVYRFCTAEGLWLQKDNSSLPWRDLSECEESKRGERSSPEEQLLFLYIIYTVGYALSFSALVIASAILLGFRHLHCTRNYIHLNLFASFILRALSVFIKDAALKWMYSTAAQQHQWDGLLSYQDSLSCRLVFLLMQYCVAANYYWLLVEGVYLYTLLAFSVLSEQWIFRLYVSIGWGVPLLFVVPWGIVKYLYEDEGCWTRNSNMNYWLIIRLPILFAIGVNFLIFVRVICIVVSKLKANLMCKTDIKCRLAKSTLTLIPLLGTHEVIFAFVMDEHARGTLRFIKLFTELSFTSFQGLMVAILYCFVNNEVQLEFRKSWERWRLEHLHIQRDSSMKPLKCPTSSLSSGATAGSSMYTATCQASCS
#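 Cells are plated, allowed 12 hours at 37 deg C, then treated with compounds for 24 hr before luciferase detection reagent is added and luminescence is read after 12 min at room temperature. The HEK293 line carries constitutively active GLP-1R with a cAMP-responsive reporter.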
# HEK293 tox: cytotoxicity in counter-screen for GLP-1R inverse agonists | Potency, µM (highest dose often 38.3 µM), for the others: at the top dose activity change, negative = inhibition, usual class: inhibitors | 410,000 compounds, 0.13% hits | HEK293 cAMP-luciferase reporter cells, luminescence, 24 h;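 further: loss of luciferase light is scored as toxicity; on the % scale 0 is the no-effect control and ±100 the full control effect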
#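 A 23 nL compound transfer followed 12 hours of cell culture at 37 deg C; exposure then lasted 24 hr. Luciferase assay detection reagent was dispensed and plates read for luminescence after a 12 min room-temperature wait.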
# RORg inh: inhibitors of mouse ROR gamma transcriptional activity. P51450. Drosophila S2 Gal4-RORgamma UAS-luciferase reporter, 20 h. Potency, µM (doses to about 53.6 µM), without a hit: at the highest dose activity change, negative = inhibition, actives largely listed as inhibitors. 310,000 compounds, 5.4% hits; further: on the % scale 0 is the no-effect control and ±100 the full control effect; nearly all actives have a fitted effect of over 60% in size
#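 In this cell-based reporter format, copper sulfate (700 uM final) drives Gal4–ROR gamma fusion expression from a metallothionein promoter in Drosophila Schneider cells; compounds preincubated 1 hr, reporter read after 20 hr at ambient temperature.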
# GLP-1R agonist: activates the human GLP-1 receptor; HEK293 GLP-1R CRE-luciferase, luminescence, 4-6 h; cells express a hypersensitive GLP-1R form; 380,000 compounds, 0.007% hits; Potency, µM (titrated, usually from 45.6 µM), without a hit: at the top dose activation, most hits filed as activators; P43220; further: % of control where 0% means no effect
# * = called active by the depositor; i = inactive; ? = inconclusive; . = no result given; [ ] = dose if it differs, or a comment. The call rests on the fitted dose curve; in most records, active means well fitted curve in the direction sought with a large enough effect; inconclusive means small, poorly fitted or top-dose-only effect, or another doubt; inactive means no such curve, though single readings can be large; an effect the other way counts as inactive or inconclusive. Potency means the concentration at half of the fitted maximal effect.
SMILES,VP16 counter,GLP-1R inv ag,HEK293 tox,RORg inh,GLP-1R agonist
CCOC(=O)c1sc(NC(=O)CSc2nnc(Cc3ccccc3)o2)c(C(=O)OCC)c1C,-16%,0%,-13%,?,-7%
CC(C)C[C@@H](CC(=O)N[C@H](CC(=O)N[C@@H]1CCNC[C@H]1C(=O)N[C@H](CC(=O)N[C@@H](CCC(=O)O)CC(=O)O)Cc1ccccc1)C(C)C)NC(=O)[C@@H]1CCCC[C@H]1N,-1%,.,.,23%,.
CCCC1=Nc2cc(C(=O)NCc3ccc(OC)cc3)ccc2Sc2ccc(C)cc21,.,4.5µM*,-25%,.,-4%
CCCc1nnc(NC(=O)Cc2coc3ccc(C(C)C)cc23)s1,.,-10%,8%,.,.
Cc1cc(C)c(S(=O)(=O)NC2CC(C)(C)NC(C)(C)C2)cc1Br,-8%,11µM*,-10%,?,-1%
Cc1ccc(-c2nnc(Nc3ccc(O)cc3)c3ccccc23)cc1S(=O)(=O)N1CCN(C)CC1,.,-2%,-8%,.,.
CC(C)CCNC(=O)c1ccc2c(c1)nc1n2CCCCC1,.,6.3µM*,1%,.,.
CCNC(=S)N/N=C/c1cccc(C)c1,0.89µM*,?,?,0.89µM*,5%
COc1cccc(/C=N/Nc2ccc([N+](=O)[O-])cn2)c1O,7.1µM*,?,?,4.5µM*,0%
COc1cc(C)cc2oc(=O)c(CC(=O)NCCc3ccc(Cl)cc3)c(C)c12,.,16%,-1%,.,.
CSc1nnc(C(C)(C)C)c(=O)n1/N=C/c1c(O)ccc2ccccc12,?,1%,8%,10µM*,6%
COC(=O)c1sc(NC(=S)NC(=O)c2ccccc2C)nc1C,16µM*,?,?,6.3µM*,7%
O=C(NC1=C(Nc2ccc(Cl)cc2)C(=O)c2ccccc2C1=O)c1ccccc1,?,?,?,14µM*,-6%
CC(C)Oc1cccc(-c2cc(C(=O)N3CCN(c4ncccn4)CC3)c3ccccc3n2)c1,11µM*,.,.,-10%,.
CC(=O)c1ccc(NC(=O)COC(=O)c2ccccc2N=Nc2ccc(N(C)C)cc2)cc1,-3%,43%,10µM*,?,7%
OCC1(Cc2ccc(Cl)cc2)CCN(Cc2ccc(Oc3ncccn3)cc2)CC1,-5%,10µM*,-10%,-4%,3%
NS(=O)(=O)c1ccc(-c2ccc(/C=N/Nc3ccc(C(=O)O)cc3)o2)cc1,-2%,-25%,156%,10µM*,0%
CC1=C(c2ccc(Cl)cc2)S(=O)(=O)N=C1N1CCN(c2cccc(C(F)(F)F)c2)CC1,.,0%,-1%,.,.
Cc1ccc(C(=O)NC(=S)Nc2ccc(N3CCOCC3)cc2)cc1C,?,5%,1%,2µM*,-1%
COc1ccc(N2CCN(CC(=O)Nc3ccc(SC(F)F)cc3)CC2)cc1,?,10µM*,-6%,?,-6%
COc1ccc(/C=N/NC(=O)c2cc(-c3ccccc3OC)nc3ccccc23)cc1COC(C)=O,8%,32%,-15%,10%,25%
CS/C(N)=C(C#N)/C(C#N)=C(\N)SC,2%,.,.,15%,.
COc1ccc(N/C=C\C(=O)c2ccc3ccccc3c2)cc1,11%,11%,-6%,-29%,-5%
NC(=O)c1cc(Br)cc2c3c([nH]c12)CCCC3,18µM*,?,-11%,-12%,20%
CCC1CCCCN1C(=O)Cn1c(=O)n(CCCCCC(=O)NCc2ccc(F)cc2)c(=O)c2sccc21 (stereo not drawn),.,-5%,-1%,.,.
SMILES,VP16 counter,GLP-1R inv ag,HEK293 tox,RORg inh,GLP-1R agonist
O=C(NC(=S)N1CCN(c2ccccn2)CC1)c1ccco1,3.2µM*,-28%,5%,0.18µM*,-4%
CCCCC#CC1C=CC(Oc2ccc(OC)cc2)C(CO)O1 (stereo not drawn),-3%[10 µM],.,.,-14%[10 µM],.
CCNS(=O)(=O)c1ccc(C)cc1,3%,.,.,-3%,.
Cc1cc2c(cc1C)CSC(c1ccccc1OC(=O)C(C)(C)C)SC2,?,10µM*,24%,4%,-4%
CCOC(=O)C1(CC2CC2)CCN(C(=O)c2cc(OC)nc3ccccc23)CC1,-3%,?,1%,24%,?
COc1ccc2nc(NC(=O)c3sc4nc(C)cc(C)c4c3N)sc2c1,?,26%,21%,0.04µM*,6%
Cc1cc(NC(=O)Nc2ccc(N(C)C)cc2)c2cc(F)cc(F)c2n1,6%,.,.,?,.
